Measurements from PubChem BioAssay (NCI).
The panel holds about 83,000 compounds, 20% with a hit somewhere; the sample as a whole holds those more often.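 Cell lines were cultured in 96-well plates, exposed to a single compound concentration, and assessed for percent growth 48 hours later.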 Unmarked numbers belong to inactive results. Activity calls are given as the source filed them. Rule for the calls: active = growth percent below 10; inactive = the rest.

system: A498 renal; test: NCI-60 one-dose screen, 48 h (100 = growth as untreated, 0 = no growth, -100 = all killed); conditions: 10 µM unless noted

SMILES | growth
COc1ccc(-c2nc3ccccc3n2CC(=O)N=Nc2c(O)[nH]c3ccc(OC)cc23)cc1 | 88.3%
COc1cc(NC(=O)C(C)C)ccc1C(=O)NC(=S)Nc1ccc(S(N)(=O)=O)cc1 | 150%
COc1cc(C2CC(c3cc(OC)c(OC)c(OC)c3)=Nc3c(N)nc(N)nc3N2)ccc1Oc1nc(Nc2ccc(F)cc2)nc(N(C)C)n1 (configuration not stated) | 118%
COc1ccc(C2=NN(C(=O)[C@H]3[C@@H](c4ccco4)c4sc(=O)[nH]c4S[C@@H]3C)C(c3ccc4ccccc4c3)C2)cc1 (some centres not stated) | 102%
O=C(CSc1nc2c(c(=O)[nH]1)CCCC2)Nc1ccccc1C(=O)O | 173%
O=C1c2cccc3c(N4CCN(c5ccccc5)CC4)ccc(c23)C(=O)N1c1cccc(-c2nn(-c3ccccc3)cc2-c2nc3ccccc3s2)c1 | 126%
N#CCc1nnc(NC(=O)c2ccc(-n3c(=O)[nH]c4ccccc4c3=O)cc2)s1 | 96.2%
CCOC(=O)/C(F)=C/C1CC1C(c1ccccc1)c1ccccc1 (configuration not stated) | 87.9%
Cc1ccc(S(=O)(=O)N(CCn2ccnc2[N+](=O)[O-])CCn2ccnc2[N+](=O)[O-])cc1 | 112%
CC(C)(C)C(=O)c1c2c(c3ccc4c5ccccc5ccc4n13)C(=O)c1ccccc1C2=O | 188%
O=C(N=Nc1c(O)[nH]c2ccc(Cl)cc12)c1ccc2nc(-c3ccc(Cl)cc3)[nH]c2c1 | 47.8%
COc1ccc(NC(=O)Cn2c(/C=C/c3cccc(OC)c3)nc3ccccc3c2=O)cc1 | -42.8% (active)
